For part of these data: Results with a measured potency or affinity are listed apart. Active and inactive are the calls of the source.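 Rule for the calls, unless noted: active = calcium signal rise above buffer-control mean plus 5 SD in both duplicates, and also a hit in the primary screen; inactive = the rest.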
Key:
[1] = tested on: TRPC4 beta (transient receptor potential cation channel C4), mouse; assay: TRPC4 cation channel opening, retest – cell-based, Fluo4 calcium, HEK293 TRPC4beta/mu-opioid, duplicates, 10 µM, confirmation (AID 2426;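 active = fluorescence ratio normalized to control raised more than 50% in primary screen plus both repeat runs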;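 for activation: percent rise of integrated ratio over buffer wells lacking compound which define 0%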); conditions: Fluo4 calcium fluorescence, at 10 µM; hits give high values
[2] = tested on: transient receptor potential cation channel C4 beta (TRPC4), mouse; assay: TRPC4 cation channel opening, second retest – cell-based, second round, Fluo4, HEK293 TRPC4beta/mu-opioid, 1 µM, confirmation (AID 2461;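 active = primary screen active and over 50% activation in each of two duplicate runs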;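 for activation: 0% = wells without test compound as baseline of integrated fluorescence ratio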); conditions: Fluo4 calcium fluorescence, at 1 µM; hits give high values
[3] = tested on: TRPC4 (transient receptor potential cation channel C4 beta), mouse; assay: potentiation of DAMGO EC20 TRPC4 response – cell-based, second round, Fluo-4, HEK293 TRPC4beta/mu-opioid, 1 µM, confirmation (AID 2554;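 active = primary screen hit whose fluorescence ratio, in both repeats, exceeds the weak agonist control mean by 3 SD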); conditions: DAMGO EC20, Fluo-4 calcium flux, at 1 µM; hits give high values
[4] = tested on: TRPC4 beta (transient receptor potential cation channel C4), mouse; assay: potentiation of DAMGO EC20 TRPC4 response – cell-based, Fluo-4, HEK293 TRPC4beta/mu-opioid, confirmation (AID 2555;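 active = primary screen hit whose calcium fluorescence ratio, in both repeats, exceeds the weak agonist control mean by 3 SD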); conditions: DAMGO EC20, Fluo-4 calcium flux, at 10 µM; hits give high values
[5] = molecular target: Short transient receptor potential channel 4 (Mus musculus) (UniProt Q9QUQ5); assay: blockers of DAMGO-evoked TRPC4 calcium flux – cell-based, Fluo4, HEK293 TRPC4beta/mu-opioid, confirmation (AID 2636;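 active = calcium signal cut by more than 3 SD below the full-agonist control yet still positive, in both repeats and the earlier primary screen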); conditions: at 10 µM; hits give high values
[6] = molecular target: Short transient receptor potential channel 4 (Mus musculus) (UniProt Q9QUQ5); assay: blockers of DAMGO-evoked TRPC4 calcium flux – cell-based, second round, Fluo4, HEK293 TRPC4beta/mu-opioid, 1 µM, confirmation (AID 2637;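 active = calcium signal ratio cut to more than 3 SD under the fully stimulated control mean yet still positive, in both repeats and the primary screen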); conditions: at 1 µM; hits give high values
[7] = molecular target: Short transient receptor potential channel 4 (Mus musculus) (UniProt Q9QUQ5); assay: potentiation of DAMGO-evoked TRPC4 calcium signal – cell-based, HEK293 TRPC4/mu-opioid, Fluo-4 calcium, EC20 DAMGO, dose response (AID 434941;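 active = earlier screen potentiator hit that boosts the TRPC4 ion channel at some dose, with a dose response; inactive = no potentiation, no dose response, or not a prior hit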;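 note: calcium entry triggered by an EC20 dose of DAMGO at the co-expressed mu-opioid receptor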)
[8] = molecular target: Short transient receptor potential channel 4 (Mus musculus) (UniProt Q9QUQ5); assay: block of DAMGO-driven TRPC4 calcium entry – cell-based, HEK293 TRPC4/mu-opioid, Fluo-4 calcium, dose response (AID 434942;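 active = primary screen inhibitor hit that blocks the TRPC4 channel at some tested dose, yielding a dose curve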)
[9] = molecular target: Short transient receptor potential channel 6 (Mus musculus) (UniProt Q61143); assay: TRPC6 blockade by TRPC4 inhibitor hits – cell-based, HEK293, membrane potential dye, duplicate, selectivity assay for TRPC4 inhibitor project, confirmation (AID 434948;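 active = active in primary screen and both duplicates, each dropping signal beyond three positive-control SD with fluorescence still positive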); conditions: HEK293 TRPC6, membrane potential dye fluorescence, at 10 µM, stimulated with maximal-effect acetylcholine; hits give high values
[10] = molecular target: Short transient receptor potential channel 6 (Mus musculus) (UniProt Q61143); assay: TRPC6 opening by TRPC4 activator hits – cell-based, HEK293, membrane potential dye, duplicate, selectivity assay for TRPC4 activator project, confirmation (AID 434950;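 active = membrane potential signal rise above negative control mean plus 3 SD in both duplicates, also active in the earlier TRPC4 screen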;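 for activation: 0% = buffer only wells and 100% = acetylcholine maximal-effect wells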); conditions: HEK293 TRPC6, membrane potential fluorescence, at 10 µM; activation: hits give high values; outcome: activation
[11] = molecular target: Short transient receptor potential channel 6 (Mus musculus) (UniProt Q61143); assay: positive modulators of mouse TRPC6 channel – HEK293 cells, membrane potential dye, duplicate, selectivity assay for TRPC4 potentiator project, confirmation (AID 434952;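 active = compound raising the membrane signal above positive-control mean plus 3 SD in both repeats, and a primary screen hit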); conditions: HEK293 TRPC6, membrane potential dye fluorescence, at 10 µM, maximal acetylcholine added after compound; hits give high values
[12] = molecular target: Short transient receptor potential channel 4 (Mus musculus) (UniProt Q9QUQ5); assay: calcium flux activators in TRPC4/5HT1a cells, counter-screen for TRPC4 activator project, cell-based, second counter screen, HEK293 TRPC4/5HT1a, Fluo-4 (AID 434977); conditions: Fluo-4 calcium flux, at 10 µM; hits give high values;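 for activation: plate controls were assay buffer for no effect and maximal serotonin response for full effect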
[13] = serotonin-gated TRPC4 signal block – cell-based, second counter screen, HEK293 TRPC4/5HT1a, Fluo-4, counter-screen for TRPC4 inhibitor project, confirmation (AID 434978;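 active = primary screen active whose calcium signal fell more than 3 SD beyond the full-serotonin control mean in both duplicate plates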;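 note: serotonin given first at submaximal then at maximal dose after compound preincubation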); conditions: Fluo-4 calcium flux, at 10 µM, serotonin added to trigger calcium flux; hits give high values
[14] = tested on: TRPC4 (mouse), co-expressed with 5HT1a in HEK293; assay: enhancement of serotonin-evoked TRPC4 response – cell-based, second counter screen, HEK293 TRPC4/5HT1a, Fluo-4, counter-screen for TRPC4 potentiator project, confirmation (AID 434979;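 active = signal rise over 3 SD above mean of control wells given weak agonist, in both repeats and first screen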); conditions: Fluo-4 calcium flux, at 10 µM, serotonin added at its EC20 dose; hits give high values
[15] = nonspecific calcium rise without TRPC4 – cell-based, HEK293 mu-opioid receptor line, counter-screen for TRPC4 activator project, confirmation (AID 449723;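 active = hit in primary screen, with calcium signal over 5 SD above buffer well mean in both duplicates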;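 note: counter screen cells carry the mu-opioid receptor alone and lack TRPC4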); conditions: HEK293 mu-opioid cells, Fluo-4 calcium fluorescence, at 10 µM; hits give high values
[16] = nonspecific potentiation of DAMGO calcium response – cell-based, HEK293 mu-opioid receptor line, counter-screen for TRPC4 allosteric potentiator project, confirmation (AID 449724;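 active = calcium signal rise more than 3 SD above the low-dose agonist control mean, in both duplicate plates and the primary screen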); conditions: HEK293 mu-opioid receptor cells, Fluo-4 calcium flux, at 10 µM, compound added before EC20 DAMGO stimulus; hits give high values

Sequence of Short transient receptor potential channel 4 (Mus musculus) (Q9QUQ5 whole entry, looked up): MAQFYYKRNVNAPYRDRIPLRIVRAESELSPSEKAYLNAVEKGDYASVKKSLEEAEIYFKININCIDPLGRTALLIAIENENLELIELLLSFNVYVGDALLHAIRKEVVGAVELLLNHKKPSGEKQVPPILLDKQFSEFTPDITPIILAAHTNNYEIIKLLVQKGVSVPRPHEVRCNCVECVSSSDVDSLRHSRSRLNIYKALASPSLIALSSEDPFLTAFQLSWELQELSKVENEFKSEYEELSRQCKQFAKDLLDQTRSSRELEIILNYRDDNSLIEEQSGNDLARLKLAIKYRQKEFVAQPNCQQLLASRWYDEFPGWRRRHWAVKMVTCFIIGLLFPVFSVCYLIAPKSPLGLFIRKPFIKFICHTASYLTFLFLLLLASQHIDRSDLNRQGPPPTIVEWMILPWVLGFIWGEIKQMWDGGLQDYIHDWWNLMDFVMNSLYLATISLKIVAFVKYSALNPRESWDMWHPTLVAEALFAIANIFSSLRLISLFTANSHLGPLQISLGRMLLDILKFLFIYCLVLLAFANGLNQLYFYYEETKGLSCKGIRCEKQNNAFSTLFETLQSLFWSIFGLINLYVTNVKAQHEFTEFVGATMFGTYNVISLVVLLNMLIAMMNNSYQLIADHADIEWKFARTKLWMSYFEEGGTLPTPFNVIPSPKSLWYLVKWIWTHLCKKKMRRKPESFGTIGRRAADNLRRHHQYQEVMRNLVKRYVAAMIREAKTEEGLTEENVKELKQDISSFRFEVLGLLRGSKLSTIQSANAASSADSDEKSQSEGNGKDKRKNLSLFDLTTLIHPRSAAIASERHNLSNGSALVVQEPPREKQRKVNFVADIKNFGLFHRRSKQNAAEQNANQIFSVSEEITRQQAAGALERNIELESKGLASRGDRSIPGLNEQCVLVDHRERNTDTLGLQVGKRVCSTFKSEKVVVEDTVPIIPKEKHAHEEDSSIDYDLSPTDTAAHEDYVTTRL
Sequence of Short transient receptor potential channel 6 (Mus musculus) (Q61143 whole entry, looked up): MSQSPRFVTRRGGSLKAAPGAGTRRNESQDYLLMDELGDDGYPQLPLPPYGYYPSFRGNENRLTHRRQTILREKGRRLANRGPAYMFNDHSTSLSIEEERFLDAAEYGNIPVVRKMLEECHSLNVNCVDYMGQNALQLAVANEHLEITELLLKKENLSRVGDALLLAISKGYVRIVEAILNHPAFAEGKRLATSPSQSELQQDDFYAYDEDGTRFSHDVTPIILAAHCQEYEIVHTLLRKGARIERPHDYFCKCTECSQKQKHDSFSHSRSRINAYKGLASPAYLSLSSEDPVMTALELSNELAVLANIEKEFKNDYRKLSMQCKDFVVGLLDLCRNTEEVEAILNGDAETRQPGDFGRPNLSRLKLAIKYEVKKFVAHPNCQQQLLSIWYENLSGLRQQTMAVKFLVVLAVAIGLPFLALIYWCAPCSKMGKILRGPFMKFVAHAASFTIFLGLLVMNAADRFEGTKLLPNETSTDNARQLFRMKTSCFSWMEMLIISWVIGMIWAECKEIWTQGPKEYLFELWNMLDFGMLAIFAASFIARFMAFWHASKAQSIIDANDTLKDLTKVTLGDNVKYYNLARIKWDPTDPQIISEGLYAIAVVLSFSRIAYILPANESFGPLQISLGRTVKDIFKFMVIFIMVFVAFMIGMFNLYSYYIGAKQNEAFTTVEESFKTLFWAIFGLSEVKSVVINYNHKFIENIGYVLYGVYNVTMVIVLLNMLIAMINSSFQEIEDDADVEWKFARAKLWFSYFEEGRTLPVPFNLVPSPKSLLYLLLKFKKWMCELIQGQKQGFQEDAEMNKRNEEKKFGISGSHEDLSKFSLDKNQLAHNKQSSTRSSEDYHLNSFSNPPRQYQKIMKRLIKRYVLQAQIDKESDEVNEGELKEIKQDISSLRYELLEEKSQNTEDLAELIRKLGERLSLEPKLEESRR

CCOC(=O)C1(CCc2ccccc2)CCN(Cc2c(O)cccc2OC)CC1
active: activation [1] 83% | activation [10] 92.5%
inactive: outcome [2] | outcome [3] | outcome [4] | outcome [5] | outcome [6] | outcome [7] | outcome [8] | outcome [9] | outcome [11] | outcome [12] | outcome [13] | outcome [14] | outcome [15] | outcome [16]

CCCC(=O)NC(C)C(c1cccs1)N1CCN(c2ccccc2)CC1 (stereo not given)
inactive: outcome [1] | outcome [2] | outcome [3] | outcome [4] | outcome [5] | outcome [6] | outcome [7] | outcome [8] | outcome [9] | outcome [11] | outcome [12] | outcome [13] | outcome [14] | outcome [15] | outcome [16]
active: activation [10] 38.5%

CN(C)C(CNC(=O)C1CC(=O)N(Cc2ccccc2)C1)c1ccccc1 (stereo not given)
inactive: outcome [2] | outcome [3] | outcome [4] | outcome [5] | outcome [6] | outcome [7] | outcome [8] | outcome [9] | outcome [10] | outcome [11] | outcome [12] | outcome [13] | outcome [14] | outcome [15] | outcome [16]
active: activation [1] 90%

CN(C)CCCN(C(=O)c1ccc(S(=O)(=O)N2CCOCC2)cc1)c1nc2ccc(F)cc2s1
active: activation [1] 104%
inactive: outcome [2] | outcome [3] | outcome [4] | outcome [5] | outcome [6] | outcome [7] | outcome [8] | outcome [9] | outcome [10] | outcome [11] | outcome [12] | outcome [13] | outcome [14] | outcome [15] | outcome [16]

COc1cc(/C=C/C(=O)c2ccc3c(c2)OCO3)cc(Cl)c1O
active: activation [1] 113% | activation [10] 427% | activation [12] 69.2% | activation [15] 122%
inactive: outcome [2] | outcome [3] | outcome [4] | outcome [5] | outcome [6] | outcome [7] | outcome [8] | outcome [9] | outcome [11] | outcome [13] | outcome [14] | outcome [16]

COc1ccc(-c2nc(CN3CCC(C(=O)NC4CCCC4)CC3)c(C)o2)cc1OC
inactive: outcome [3] | outcome [4] | outcome [5] | outcome [6] | outcome [7] | outcome [8] | outcome [9] | outcome [11] | outcome [12] | outcome [13] | outcome [14] | outcome [15] | outcome [16]
active: activation [1] 152% | activation [2] 70% | activation [10] 57%

CCN(CC)CCCOc1ccc(Cl)c(Cl)c1
active: potentiation [3] 31% | potentiation [4] 33% | activation [10] 48% | activation [12] 17.9% | potentiation [14] 21.3%
inactive: outcome [1] | outcome [2] | outcome [5] | outcome [6] | outcome [7] | outcome [8] | outcome [9] | outcome [11] | outcome [13] | outcome [15] | outcome [16]

Cc1ccccc1NC(=S)NCCc1ccccn1
active: activation [1] 143% | activation [12] 56.5%
inactive: outcome [2] | outcome [3] | outcome [4] | outcome [5] | outcome [6] | outcome [7] | outcome [8] | outcome [9] | outcome [10] | outcome [11] | outcome [13] | outcome [14] | outcome [15] | outcome [16]

COc1cc(C(=O)NC(=S)NNC(=O)[C@H]2C[C@@H]2c2ccccc2)cc(OC)c1OC
active: activation [1] 59% | activation [10] 34% | activation [12] 63.3% | activation [15] 13.1%
inactive: outcome [2] | outcome [3] | outcome [4] | outcome [5] | outcome [6] | outcome [7] | outcome [8] | outcome [9] | outcome [11] | outcome [13] | outcome [14] | outcome [16]

CCCCC(=O)NNC(=S)NC(=O)c1ccc(C)cc1
active: activation [1] 240% | activation [12] 15%
inactive: outcome [2] | outcome [3] | outcome [4] | outcome [5] | outcome [6] | outcome [7] | outcome [8] | outcome [9] | outcome [10] | outcome [11] | outcome [13] | outcome [14] | outcome [15] | outcome [16]

COc1ccc(C(CNC(=O)c2ccc(S(=O)(=O)N(C)C)cc2)N(C)C)cc1 (stereo not given)
inactive: outcome [3] | outcome [4] | outcome [5] | outcome [6] | outcome [7] | outcome [8] | outcome [9] | outcome [11] | outcome [12] | outcome [13] | outcome [14] | outcome [15] | outcome [16]
active: activation [1] 296% | activation [2] 179% | activation [10] 29%

O=C(CCC1CCCC1)c1c(O)c2ccccc2oc1=O
active: activation [1] 222% | activation [10] 25% | activation [12] 19.6% | activation [15] 51.5%
inactive: outcome [2] | outcome [3] | outcome [4] | outcome [5] | outcome [6] | outcome [7] | outcome [8] | outcome [9] | outcome [11] | outcome [13] | outcome [14] | outcome [16]

C#Cc1cccc(C(=O)NC2CCCN(C3Cc4ccccc4C3)C2)c1 (stereo not given)
inactive: outcome [3] | outcome [4] | outcome [5] | outcome [6] | outcome [7] | outcome [8] | outcome [9] | outcome [11] | outcome [13] | outcome [14] | outcome [15] | outcome [16]
active: activation [1] 191% | activation [2] 94% | activation [10] 59% | activation [12] 111%

CCCCCSc1nnc2c(n1)OC(c1cccn1C)N(C(C)=O)c1ccccc1-2 (stereo not given)
inactive: outcome [1] | outcome [2] | outcome [3] | outcome [4] | outcome [5] | outcome [6] | outcome [7] | outcome [8] | outcome [9] | outcome [10] | outcome [11] | outcome [13] | outcome [14] | outcome [15] | outcome [16]
active: activation [12] 18%

CN(C)C(CNC(=O)/C=C/c1cccc(Cl)c1)c1ccccc1 (stereo not given)
active: activation [1] 148% | activation [2] 83% | activation [10] 49%
inactive: outcome [3] | outcome [4] | outcome [5] | outcome [6] | outcome [7] | outcome [8] | outcome [9] | outcome [11] | outcome [12] | outcome [13] | outcome [14] | outcome [15] | outcome [16]
